Inconclusive results are not listed. A number with no mark means an inactive call. Calls of active or inactive are those of the source. Calls follow the shape of the dose curve; as a rule, active = well fitted inhibition curve with a large enough effect; inconclusive = small, poorly fitted or top-dose-only effect; inactive = flat fitted curve, though single readings scatter. Where a SMILES comes first, the peptide text is derived from it.
% is scaled to controls: 0 for no effect and ±100 for the full control effect.

In the test the test system is CRL-7250. The test can be described thus: Cytotoxic Profiling of Annotated Libraries Using Quantitative High-Throughput Screening (AID 1296008). Also: nearly all actives have a fitted effect of over 60% in size. As to conditions: Five cell lines viability, CellTiter-Glo ATP luminescence, 48-72 h; max response: stronger effect = lower value. In outline:
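Cytotoxicity was measured as CellTiter-Glo ATP luminescence, read after 10 min at room temperature. Compound treatment of the cells lasted 48 or 72 hr at 37 degrees Celsius in a qHTS format.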
Turning to `CC(C)CC(=O)O[C@@H]1O[C@H](CO)[C@@H](O[C@H]2O[C@H](C)[C@@H](N[C@H]3C=C(CO)[C@@H](O[C@H]4O[C@H](CO)[C@@H](O[C@H]5O[C@H](CO)[C@@H](O[C@H]6O[C@H](CO)[C@@H](O)[C@H](O)[C@H]6O)[C@H](O)[C@H]5O)[C@H](O)[C@H]4O)[C@H](O)[C@H]3O)[C@H](O)[C@H]2O)[C@H](O)[C@H]1O`, the max response was 1.09%.

As to `NC[C@H]1CCC[C@@H](CNC(=O)[C@@H](Cc2c[nH]c3ccccc23)NC(=O)N2CCC3(C=Cc4ccccc43)CC2)C1`, the max response was 0.396%.

Turning to `CC1CCC2(C)CCC3(C)C(=CCC4C5(C)CCC(O)C(C)(C(=O)O)C5CCC43C)C2C1C` (centres undefined), the compound was called inactive.

Take `C[C@@H]1O[C@@H](O[C@H]2[C@@H]3C=CO[C@@H](O[C@@H]4O[C@H](CO)[C@@H](O)[C@H](O)[C@H]4O)[C@@H]3[C@@]3(CO)O[C@@H]23)[C@H](O)[C@H](O)[C@H]1OC(=O)/C=C/c1ccc(O)cc1`: the max response is -9.97%. For the compound `CC(CC12CCCN1C(=O)C1CCCN1C2=O)OC(N)=O` (centres undefined), the outcome was inactive. Turning to `CC/C=C\C(O)C(O)C1=C(C)C(=O)C2(O1)C(=O)NC(OC)(C(=O)c1ccccc1)C2O` (centres undefined), the outcome was inactive. On to `COc1c2cc(c(O)c1OC)CCCCC(O)CCc1ccc(O)c-2c1` (centres undefined), for which the max response is -1.76%. As for `CC1CC(=O)[C@]2(O)C(C(=O)OCCc3ccc(O)cc3)=CO[C@@H](O[C@@H]3O[C@H](CO)[C@@H](O)[C@H](O)[C@H]3O)[C@H]12` (some centres undefined), the max response was -11.7%. On to `COC(=O)C1=CO[C@@H](O[C@@H]2O[C@H](CO)[C@@H](O)[C@H](O)[C@H]2O)C2C1CC(O)C2C` (some centres undefined), for which the max response is -13.7%. With `CC(=O)OC[C@]12[C@H](OC(C)=O)[C@H](OC(=O)c3ccccc3)[C@@H]3[C@@H](OC(C)=O)[C@]1(OC3(C)C)[C@H](C)C[C@H](OC(=O)c1ccccc1)[C@@H]2OC(=O)c1ccccc1`, the outcome was inactive. In the case of `C[C@]1(C2CCCC2)Cc2cc(OCC(=O)O)c(Cl)c(Cl)c2C1=O`, the max response was 3.09%. Still for that read-out and setting: the result for `CC(NC(=O)c1ccccc1N)C(=O)O` (centres undefined) reads 2.02%; that for `O=C(Nc1ccn(Cc2c(F)cccc2C(F)(F)F)n1)c1c(F)cccc1F`, -12.9%. With `O=C(OC(C(F)(F)F)C(F)(F)F)N1CCN(Cc2cccc(Oc3ccccc3)c2)CC1`, the compound was called inactive. Take `C[C@H]1CC[C@@]2(OC1)O[C@H]1CC3C4CC[C@H]5C[C@@H](O)CC[C@]5(C)C4CC(=O)[C@]3(C)[C@H]1[C@@H]2C` (some centres undefined): the max response was 2.1%. Turning to `Cc1oc(S(=O)(=O)N2CCCCC2)cc1NC(=O)Nc1ccccc1`, the call was inactive.

`CCC(C)/C=C(C)/C=C/C1=CC2=C(Cl)C(=O)C(C)(OC(C)=O)C(=O)C2=CN1C(CC(=O)O)C(=O)O` (centres undefined): the max response was 4.26%. For `CC(C)[C@](O)(c1ccc2cc(OC(F)F)c(OC(F)F)cc2c1)c1cn[nH]n1`, the call was inactive. As for `COc1cc(C(=O)OC[C@H]2O[C@@H](OC(C)(C)C(=O)O)[C@H](O)[C@@H](O)[C@@H]2O)cc(OC)c1O`, the max response was -2.21%. The same measure, in the same setting: the result for `COc1cc(C(C)=O)ccc1O[C@@H]1O[C@H](CO)[C@@H](O)[C@H](O)[C@H]1O` reads -12.2%; that for `CC1(C)C(=O)CCC2(C)C1C(O)C=C1COC(=O)C12O` (centres undefined), -15.2%. On the same count and under the same terms, the result for `COc1cc(/C=C/c2ccccc2)c(C(=O)O)c(O)c1CC=C(C)C` reads -4.97%; that for `CCC(C)C(C(=O)O)N1Cc2c(OCC=C(C)C)c(C)c(OC)c(C(=O)O)c2C1=O` (centres undefined), 0.564%.

With `COC(=O)C1=CO[C@@H](O[C@@H]2O[C@H](CO)[C@@H](O)[C@H](O)[C@H]2O)[C@@H]2[C@@H](CO)[C@@H](O)C(O)[C@H]12` (some centres undefined), the outcome was inactive. As for `CC(C)C[C@H](NC(=O)[C@@H]1O[C@H]1C(=O)O)C(=O)NCCCCN=C(N)N`, the max response is -9.88%.

Turning to `C[C@@H]1O[C@@H](OC[C@H]2O[C@@H](OCc3ccccc3)[C@H](O)[C@@H](O)[C@@H]2O)[C@H](O)[C@H](O)[C@H]1O`, the outcome was inactive. `CNC(=O)c1ccc2c(c1)CCO[C@H]2CCN1CCN(c2ccc(C(N)=O)cc2)CC1`: the max response is 0.998%. Consider `COC(=O)C1=COC(OC2OC(CO)C(O)C(O)C2O)C2C(COC(=O)/C=C/c3ccc(O)c(O)c3)C(O)C(O)C12` (centres undefined), for which the result was inactive. Regarding `CC(C)C1NC(=O)CNC(=O)C2CCCN2C(=O)C(Cc2c[nH]c3ccccc23)NC(=O)CNC(=O)C(Cc2ccc(O)cc2)NC(=O)CNC1=O` (centres undefined) (cyclo(GVGYGWP); configuration not given here), the max response was -2.61%.

Values taken from PubChem BioAssay (NCATS).
